What all share (test): NCI-60 one-dose screen, 48 h (100 = growth as untreated, 0 = no growth, -100 = all killed)
Common to all, as to conditions: 10 µM unless noted

In test [1] the test system is DU-145 prostate.
Test [2] concerns K-562 leukemia.
The test system of test [3] is MDA-MB-231 breast.
Test [4] deals with RXF 393 renal.
The test system of test [5] is SF-268 CNS.
Test [6] concerns SF-539 CNS.
Test [7] concerns UACC-257 melanoma.
The test system of test [8] is M14 melanoma.
In test [9] the test system is HCT-15 colon.
In test [10] the test system is HT29 colon.
Test [11] concerns SNB-75 CNS.
In test [12] the test system is SNB-19 CNS.
For test [13], the system named is U251 CNS.
For test [14], the system named is PC-3 prostate.
The subject of test [15] is SK-MEL-5 melanoma.
For test [16], the system named is UACC-62 melanoma.
Test [17] relates to LOX IMVI melanoma.
Test [18] concerns SK-MEL-28 melanoma.
Test [19] has as its system MALME-3M melanoma.
Test [20] relates to SF-295 CNS.

SMILES strings stand for the structures. This is part of a sample that, as a whole, favours compounds with a hit. Of some 83,000 tested, about 20% had one in any assay.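 Testing used 96-well plates and a 48-hour single-concentration exposure. Example: -40 means 40% of the starting cells died.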 Values without a mark were called inactive. Calls of active or inactive are those of the source. How the source made its calls: active means growth percent below 10; inactive means the rest.

On to `CCCCCCCCCCC(C(O)c1ccccc1)N1CCCCC1` (centres undefined), for which the growth in test [1] was 64.5%; in test [2] it was 3.31% (active); in test [3], 9.66% (active); in [4] it was -22.3% (active); in test [5], 68.4%; in test [6] it was 27.3%. In addition, the growth was -1.19% (active) in test [7]; -63.8% (active) in test [8]; 16.8% in [9]; -10.5% (active) in [10]; 63.1% in [11]; 43.7% in test [12]. For the same molecule, the growth in test [13] is 28%; in test [14] it was 25.7%; in [15] it was -94.3% (active); in test [16], -9.77% (active); in [17], -30.5% (active); in [18], -15.9% (active).
With `Nc1ncnc2c1N=C(c1ccc(F)cc1)CC(c1sc(Cl)nc1Cl)N2` (centres undefined), the growth in [1] is 98.8%; in test [19] it was 111%; in test [3], 88.2%; in [4], 78.3%; in test [5], 85.4%; in test [20], 95.8%. Moreover, the growth was 85.7% in test [6]; 91% in test [7]; 109% in test [8]; 102% in test [9]; 92.2% in test [10]; 74% in test [11]. In addition, the growth is 92.9% in [12]; 84.7% in [13]; 79.5% in test [14]; 92% in [15]; 94.5% in [16]; 93% in test [17]. Moreover, in test [18], the growth was 102%.
Take `COCCCNCC(=O)Nc1c(C)cccc1C`: the growth was 113% in test [1]; 120% in [2]; 96.6% in test [3]; 113% in test [4]; 109% in test [5]; 95.3% in test [6]. Also, the growth in [7] is 106%; in [8], 114%; in [9] it was 108%; in [10], 112%; in test [11], 115%; in [12], 110%. In addition, the growth was 104% in test [13]; 102% in test [14]; 106% in test [15]; 110% in test [16]; 101% in test [17]; 122% in test [18].
For the molecule `COc1cc(-c2n/c(=C\c3c(O)[nH]c4cc(Cl)ccc34)cc3c2=Nc2ccccc2-3)cc(OC)c1OC`, the growth is 30.6% in [1]; 49.1% in [2]; 53.1% in [3]; 28.7% in test [4]; 22.5% in test [5]; 62.7% in test [6]. Further, the growth was 40.9% in test [7]; 93.7% in test [9]; 24.3% in [10]; 36.1% in test [11]; 23.8% in test [13]; 52.2% in [14]. Further, the growth was 27.2% in test [15], 56.8% in [16], 34.3% in test [17] and 43% in test [18].
Take `CCCCCNCCCCCNc1cc(OC)cc2cccnc12`: the growth was 104% in [1]; 60.2% in test [19]; 88.8% in test [3]; 68.3% in test [4]; 95.6% in test [5]; 87.8% in test [6]. In addition, the growth was 101% in test [7]; 87.3% in [8]; 88.6% in test [9]; 64.2% in [10]; 94.1% in [12]; 79.8% in test [13]. The growth was 69.6% in test [14]; 31.1% in [15]; 75.3% in test [16]; 95.5% in [17]; 91.9% in test [18].
Regarding `Clc1ccccc1Nc1nnc(-c2ccncc2)s1`, the growth in test [2] is 101%; in test [19], 109%; in [3] it was 108%; in test [4] it was 107%; in test [5] it was 105%; in [20] it was 88.7%. Further, the growth was 108% in test [6]; 108% in [7]; 104% in test [8]; 112% in [9]; 105% in test [10]; 106% in [11]. Further, the growth in test [12] is 99.8%; in test [13], 103%; in test [14] it was 97.2%; in [15] it was 97.7%; in test [16] it was 95.3%; in test [17] it was 110%. Besides, the growth in test [18] was 100%.
With `CCOc1cccc(/C=N/NC(=O)Cc2ccc(Nc3ccnc(C(F)(F)F)c3)cc2)c1O`, the growth in [1] was 33.2%; in test [19] it was 34.3%; in [3], 26.8%; in [4] it was 51.1%; in [5], 18.2%; in test [20], 47.9%. In addition, the growth in [6] is 17.4%; in test [7] it was 21.9%; in [8] it was 3.19% (active); in [9], 17.3%; in [10], 85%; in [11], 39.4%. The growth in test [13] was 20.6%; in test [14] it was 50%; in [15], -36% (active); in test [16], -5.55% (active); in test [17] it was 2.43% (active); in test [18], 60.6%.
For `CC(C)(C)NC(=O)C(OC(=O)C1CCc2cc(F)ccc2O1)c1ccccc1Cl` (centres undefined), the growth in [2] was 103%; in test [19], 94.4%; in test [3], 92.4%; in test [4], 96.3%; in test [20], 95.4%; in test [6], 108%. Besides, the growth in [7] was 106%; in test [9] it was 98.7%; in test [10], 103%; in test [11], 83.3%; in test [12], 97.1%; in [13] it was 102%. Further, the growth in test [14] was 92.4%; in test [15] it was 94.5%; in test [16], 87.6%; in test [17], 102%; in test [18] it was 108%.
For the molecule `CCOC(=O)NNc1cccc(Cl)c1`, the growth is 102% in [2]; 93.6% in test [19]; 76.3% in test [3]; 100% in [4]; 110% in test [5]; 109% in [20]. The growth in test [6] is 99.8%; in test [7] it was 103%; in test [8], 104%; in [9] it was 107%; in [10] it was 109%; in test [13], 100%. For the same molecule, the growth is 89.7% in test [14]; 101% in test [15]; 83.8% in [16]; 92.8% in test [17]; 109% in [18].

These data come from PubChem BioAssay (NCI).
